The source of these data is PubChem BioAssay (NCATS).

Results filed as inconclusive are left out. A number with no mark means an inactive call. The call rests on the fitted dose curve; in most records, active means well fitted activation curve with a large enough effect; inconclusive means small, poorly fitted or top-dose-only effect; inactive means flat fitted curve, though single readings scatter.

A short description of this assay: Primary redox qHTS assay for identification of artifact compounds. (AID 1845223).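 Further: 0% = DMSO and 100% = reference compound.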 The conditions noted are these: Amplex Red/HRP redox cycling with DTT, fluorescence; series mostly up to 53.8 µM; redox activity (% of DA3003): at the top concentration. Put shortly: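 Redox-cycling detection via DTT (250 uM final) oxidation coupled to Amplex Red (25 uM)/HRP (250 mU/mL) in HBSS. 15 min preincubation plus 30 min after DTT, room temperature. Ex/Em 525/598 nm; 4-parameter Hill fit against DMSO and 10 uM DA3003.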
For `CCN(CC)C(=O)c1ccc(Nc2nc(OCC3CCCCC3)c3[nH]cnc3n2)cc1`, the “redox activity (% of DA3003)” value is -3%.

Consider `C=C1C(=O)O[C@@H]2C3=C(C)CCC[C@]3(C)CC[C@@]12O`, for which the “redox activity (% of DA3003)” value was 14.4%.

For `CCN1CCN(Cc2ccc(NC(=O)c3ccc(C)c(Oc4ccnc5[nH]ccc45)c3)cc2C(F)(F)F)CC1`, the “redox activity (% of DA3003)” value is 12.1%.

In the case of `COc1cc2c(cc1-c1c(C)noc1C)ncc1[nH]c(=O)n(C(C)c3ccccn3)c12` (stereo unspecified), the “redox activity (% of DA3003)” value was 11.3%.

With `COC(=O)c1ccc(N2CCN(C)CC2)c(NC(=O)c2cccc(OC)c2)c1`, the “redox activity (% of DA3003)” value was 4.4%.

In the case of `O=C(O)c1ccc(S(=O)(=O)N(Cc2ccc(OC(F)(F)F)cc2)c2ncc(C(F)(F)F)cc2Cl)cc1`, the “redox activity (% of DA3003)” value was 11.7%.
